From the supplement of paper PMC6124720

The compounds below were run on Pseudogymnoascus destructans 20631-21 (assay: growth activity index (DuctApe, 0 = no growth, 9 = maximal growth) (index 0-9); higher = more fungal growth (less inhibition), active = 0 or less; extreme values may be limits of the assay). Conditions: concentration level (1-4, increasing; Biolog proprietary): 3; temperature: 13 °C; YPD.
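Note: biolog Phenotype Microarray plates PM21–25, OD595 followed daily over 11 days, growth curves converted to index, mean of two independent experiments.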

Growth activity index, inactive:
CC(=O)OCC1=C(C(=O)O)N2C(=O)[C@@H](NC(=O)Cc3cccs3)[C@H]2SC1 [Cephalotin] (Biolog plate: PM22) 5
O=C([O-])c1ccccc1.[Na+] [Sodium Benzoate] (Biolog plate: PM24) 4.67
C[C@H]1c2cccc(O)c2C(=O)C2=C(O)[C@]3(O)C(=O)C(C(N)=O)=C(O)[C@@H](N(C)C)[C@@H]3[C@@H](O)[C@@H]21 [Doxycycline] (Biolog plate: PM23) 5.33
O.O=S(=O)([O-])[O-].O=S(=O)([O-])[O-].O=S(=O)([O-])[O-].[Al+3].[Al+3] [Aluminum sulfate] (Biolog plate: PM24) 6
CN(C)CCC=C1c2ccccc2CCc2ccccc21 [Amitriptyline] (Biolog plate: PM25) 2.67
NCCSCC(N)C(=O)O (stereo not given) [Thialysine] (Biolog plate: PM24) 4.67
O=S(O)(O)=S [Sodium Thiosulfate] (Biolog plate: PM23) 1.67
O=S(=O)([O-])[O-].[Cu+2] [Copper (II) sulfate] (Biolog plate: PM21) 6
Nc1[nH]c(=O)ncc1F [5-Fluorocytosine] (Biolog plate: PM25) 4.33
O=C([O-])CC(O)(CC(=O)[O-])C(=O)[O-].[Na+].[Na+].[Na+] [Citric acid Trisodium Salt] (Biolog plate: PM25) 4
